Sampled rows, rich in hits. Any-hit rate of the full collection: about 8%.
HT1080-NT tox: kills 2HG-producing HT-1080-NT fibrosarcoma cells | HT-1080-NT fibrosarcoma viability, CellTiter-Glo ATP luminescence, 48 h | Potency, µM (doses to about 46.1 µM), hits mostly cytotoxic | hit rate 1.6% among 360,000;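 note: NT is the 2HG producing partner of a matched IDH1 knockdown line; nearly all actives have a fitted effect of over 55% in size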
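Viability of the 2HG-overproducing fibrosarcoma line after 48 hours of compound exposure at 37 degrees C was determined by luminescence with CellTiter-Glo, and concentration-effect curves were then fitted and categorized.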
HT1080 IDH1KD tx: toxicity to HT-1080 IDH1 knockdown cells (counter line). HT-1080 IDH1 knockdown viability, ATP luminescence, 48 h. Potency, µM (doses to about 46.1 µM), hits mostly cytotoxic. hit rate 2% among 360,000. AID 686971
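Viability of IDH1-knockdown HT-1080 fibrosarcoma cells was assessed by CellTiter-Glo after 48 h at 37 °C with titrated compound; concentration-effect curves were classified by fit quality and response size.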
KB-V1 cytotox: kills drug-selected multidrug resistant KB-V1 cells; Potency, µM (titrated, usually from 46.1 µM), usual class: cytotoxic; hit rate 3.4% among 400,000; AID 1347076; KB-V1 MDR cells viability, CellTiter-Glo, 72 h; note: nearly all actives have a fitted effect of over 60% in size
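Cytotoxicity toward P-gp-expressing KB-V1 cells was determined as loss of CellTiter-Glo luminescence after 72 h at 37 degrees C. Compounds were tested in quantitative HTS format across a concentration range, with curves fitted to normalized data.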
SW480 rerep: induces DNA re-replication in SW480 colon adenocarcinoma cells; SW480 DNA re-replication, Hoechst DNA content imaging, 48 h; Potency, µM (highest dose often 46.1 µM), actives largely listed as activators; hit rate 1.8% among 340,000; AID 624297; note: nearly all actives have a fitted effect of over 55% in size
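Cells (250 per well) received 23 nL compound or DMSO by pin tool and were kept 48 hr at 37 C, 5% CO2. Nuclei were then stained with Hoechst for 40 min and scanned for DNA content.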
KB-3-1 tox: kills parental KB-3-1 adenocarcinoma cells. hit rate 1.4% among 400,000. AID 1347075. Potency, µM (series often up to 46.1 µM), actives largely listed as cytotoxic. KB-3-1 viability, CellTiter-Glo ATP luminescence, 72 h; note: nearly all actives have a fitted effect of over 60% in size
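72 h, 37 °C compound treatment of KB-3-1 parental cells; CellTiter-Glo added, 10 min, luminescence read. Data corrected against DMSO-only plates and normalized before curve fitting.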
MCF10A rereplic: inducers of DNA re-replication in MCF 10A breast cells | hit rate 2.9% among 350,000 | MCF 10A DNA re-replication, Hoechst nuclear intensity, 48 h | Potency, µM (highest dose often 46.1 µM), hits mostly activators; note: nearly all actives have a fitted effect of over 50% in size
Of the large screens only hits and unclear results are named; the others gave an inactive call; ! = a repeat was not active. Calls come from the whole dose curve; as a rule, active = well fitted curve in the direction sought with a large enough effect; inconclusive = small, poorly fitted or top-dose-only effect, or another doubt; inactive = no such curve, though single readings can be large; an effect the other way counts as inactive or inconclusive.

CCN(CC)CCN=CC1=C(O)CNC1=O	none
O=c1[nH]c(-c2ccccn2)nc2sc(-c3ccccc3)cc12	HT1080-NT tox inconclusive, KB-V1 cytotox inconclusive, SW480 rerep 6.5µM, KB-3-1 tox inconclusive, MCF10A rereplic 1.3µM
COc1cc(NC(C(=O)Nc2cccc(C(C)=O)c2)c2ccccc2)cc(OC)c1OC (configuration not stated)	KB-V1 cytotox 4.6µM, KB-3-1 tox inconclusive
CCn1c2ccccc2c2cc(NC(=O)c3ccc(=O)oc3)ccc21	HT1080-NT tox inconclusive, HT1080 IDH1KD tx 29µM, SW480 rerep inconclusive, MCF10A rereplic 16µM
CCOC1CCCC(n2cnc3c(=S)nc[nH]c32)O1 (configuration not stated)	HT1080 IDH1KD tx inconclusive, KB-V1 cytotox inconclusive, SW480 rerep inconclusive, KB-3-1 tox inconclusive, MCF10A rereplic inconclusive
O=C(NCCOc1ccccc1)c1ccc2c(c1)OCO2	none
NNC(=O)c1nn(-c2ccc(Cl)cc2)cc1O	HT1080-NT tox inconclusive, KB-V1 cytotox inconclusive, SW480 rerep 21µM, KB-3-1 tox inconclusive
O=C(CNc1ccccc1Cl)c1ccc(Br)cc1	HT1080 IDH1KD tx inconclusive, MCF10A rereplic inconclusive
CCCCNC(=O)Nc1nnc(SCC(=O)OCC)s1	none
O=Cc1cccc(OCc2cccc3ccccc23)c1	HT1080-NT tox inconclusive, HT1080 IDH1KD tx inconclusive, SW480 rerep inconclusive
Cc1ccc(CSC2=NCCN2C(=O)C(C)Oc2ccccc2)cc1 (configuration not stated)	none
Cc1cccc(NS(=O)(=O)c2cc3c4c(c2)CCN4C(=O)CC3)c1C	KB-V1 cytotox inconclusive
C=CCn1c(-c2cc(-c3ccccc3)sc2N)n[nH]c1=S	none
O=C(c1ccc(COc2ccc(Cl)cc2)o1)N1N=C(C(F)F)CC1(O)C(F)F (configuration not stated)	HT1080-NT tox inconclusive, HT1080 IDH1KD tx inconclusive, KB-3-1 tox inconclusive, MCF10A rereplic inconclusive
O=C1C=C(c2cccc(O)c2)CCC1	none
Nc1ncnc2c1ncn2[C@@H]1O[C@H](CO)[C@@H](O)[C@@H]1O	MCF10A rereplic 7.3µM
O=C(CCNc1ccc(Br)cc1)c1cccc([N+](=O)[O-])c1	HT1080-NT tox 23µM, HT1080 IDH1KD tx inconclusive, MCF10A rereplic inconclusive
COc1ccc(-c2noc(CCc3ccccc3)n2)cc1	KB-V1 cytotox inconclusive, KB-3-1 tox inconclusive
O=C(CCc1nc2ccccc2c(=O)[nH]1)Nc1ccc(Cl)c(Cl)c1	HT1080 IDH1KD tx inconclusive, KB-V1 cytotox 21µM
Cc1cccc(C(=O)N2CCC(=O)N([C@H](COCc3cccc(C(F)(F)F)c3)Cc3ccccc3)CC2)c1	HT1080-NT tox inconclusive, HT1080 IDH1KD tx inconclusive, KB-V1 cytotox 23µM (no result: SW480 rerep, MCF10A rereplic)
COc1cccc(C(=O)NNC2=C(C(=O)C(F)(F)F)CCC2)c1	HT1080-NT tox inconclusive, HT1080 IDH1KD tx 11.6µM, SW480 rerep inconclusive, KB-3-1 tox inconclusive
CN1CCN(C2=Cc3cc(Cl)ccc3Sc3cc(F)ccc32)CC1	HT1080-NT tox inconclusive, HT1080 IDH1KD tx inconclusive, KB-V1 cytotox 18µM, SW480 rerep inconclusive, KB-3-1 tox inconclusive, MCF10A rereplic 13µM
COc1ccc(-c2cc(-c3ccc(O)cc3)nc(N)c2C#N)cc1OC	HT1080 IDH1KD tx inconclusive, KB-V1 cytotox inconclusive, KB-3-1 tox inconclusive, MCF10A rereplic inconclusive
Cc1cc(NC(=O)CCCS(=O)(=O)c2nc(-c3cccs3)cc(C(F)(F)F)n2)no1	HT1080-NT tox 5.8µM, HT1080 IDH1KD tx 5.8µM, SW480 rerep inconclusive, KB-3-1 tox 13µM, MCF10A rereplic 4.1µM
CCOc1ccc(NC(=O)CCNS(=O)(=O)c2ccc3c(c2)c(=O)n(C)c(=O)n3C)cc1	none
CC(C)Nc1ccccc1	none
CCOc1cnn(-c2cc(Oc3ccc(C)cc3)ncn2)c(=O)c1Cl	none
CN1CCN(C2Cc3cc(Cl)ccc3Sc3cc(F)ccc32)CC1 (configuration not stated)	HT1080-NT tox inconclusive, HT1080 IDH1KD tx inconclusive, KB-V1 cytotox 18µM, SW480 rerep inconclusive, KB-3-1 tox 18µM, MCF10A rereplic inconclusive
Cc1onc(C(=O)N2CCN(C(c3ccccc3)c3ccccc3)CC2)c1[N+](=O)[O-]	SW480 rerep 4.11µM
Cn1c(=O)c(C(=O)NNC(=O)c2ccc(Br)cc2)c(O)c2ccccc21	HT1080-NT tox 21µM, HT1080 IDH1KD tx 15µM, KB-V1 cytotox inconclusive, KB-3-1 tox 26µM, MCF10A rereplic 23µM
COc1cc(-c2c(C#N)c(N)nc3[nH]c(=S)[nH]c(=O)c23)ccc1O	KB-V1 cytotox inconclusive
N#Cc1nc(-c2ccc(OCc3ccccc3)cc2)oc1NCc1ccco1	MCF10A rereplic inconclusive
Cc1ccc(Sc2cc(NCCCO)c([N+](=O)[O-])c3nonc23)cc1	none
CCOc1cc(CNCc2ccccc2)ccc1OCc1ccc(Cl)cc1	HT1080-NT tox 15µM, HT1080 IDH1KD tx inconclusive, SW480 rerep 15µM, KB-3-1 tox inconclusive, MCF10A rereplic inconclusive
COc1cc(OC)cc(C(=O)NCC(=O)Nc2ccc(-c3ccccc3)cc2)c1	HT1080-NT tox 2.9µM, HT1080 IDH1KD tx 5.8µM, SW480 rerep 8.2µM, KB-3-1 tox inconclusive, MCF10A rereplic 4.6µM
COc1ccc(NC(=S)NCc2cccs2)cc1	SW480 rerep inconclusive, MCF10A rereplic inconclusive
Cc1[nH][nH]c(=O)c1C(c1c(C)[nH][nH]c1=O)c1cn(Cc2ccccc2Cl)c2ccccc12	HT1080-NT tox inconclusive, HT1080 IDH1KD tx 18µM, KB-V1 cytotox 18µM, SW480 rerep 16µM, KB-3-1 tox 7.3µM, MCF10A rereplic 6.5µM
Cc1ccc(NC(=O)c2ccc(S(=O)(=O)NCc3ccco3)cc2)nc1	HT1080 IDH1KD tx inconclusive, KB-V1 cytotox inconclusive, SW480 rerep 20.6µM, KB-3-1 tox 20.6µM, MCF10A rereplic inconclusive
O=C(CSc1nnc(NC(=O)C2CC2)s1)NCc1ccccc1	none
CCN1C(=O)/C(=C\c2cccc(OC(=O)c3ccco3)c2)SC1=S	none
COc1ccc(-c2cn3ccccc3n2)cc1	HT1080-NT tox inconclusive, HT1080 IDH1KD tx inconclusive, KB-V1 cytotox inconclusive, KB-3-1 tox inconclusive
CCCCCCCN1C(N(C)C)=NC[C@@H]1Cc1ccccc1	HT1080-NT tox inconclusive, HT1080 IDH1KD tx inconclusive
COc1ccc(C2c3c(ncn(CCCN4CCOCC4)c3=N)Oc3ccc4ccccc4c32)cc1OC (configuration not stated)	SW480 rerep 18.4µM
Cc1ccc(COc2cccc(/C=N/NC(=O)c3nnn(-c4nonc4N)c3C)c2)cc1	MCF10A rereplic 2.6µM

Assay outcomes from PubChem BioAssay.
